Screening data (PubChem BioAssay)
JNK3 blocker – inhibitors of human JNK3 kinase; inhibition, % at 8 µM; P53779; purified JNK3 kinase activity, HTS; 60,000 tested, 0.61% active; in the data active = inhibition above about 17%;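 note: 0% = DMSO and 100% = reference inhibitor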
FXIIa mix inh – inhibitors of human coagulation factor XIIa, pooled mixtures | P00748 | purified FXIIa, fluorogenic substrate | inhibition, % at 5 µM | 62,000 tested, 0.2% active | AID 684;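 note: 0% = enzyme without compound and 100% = no enzyme blank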
Target sequence (P00748 20-372 limits assumed): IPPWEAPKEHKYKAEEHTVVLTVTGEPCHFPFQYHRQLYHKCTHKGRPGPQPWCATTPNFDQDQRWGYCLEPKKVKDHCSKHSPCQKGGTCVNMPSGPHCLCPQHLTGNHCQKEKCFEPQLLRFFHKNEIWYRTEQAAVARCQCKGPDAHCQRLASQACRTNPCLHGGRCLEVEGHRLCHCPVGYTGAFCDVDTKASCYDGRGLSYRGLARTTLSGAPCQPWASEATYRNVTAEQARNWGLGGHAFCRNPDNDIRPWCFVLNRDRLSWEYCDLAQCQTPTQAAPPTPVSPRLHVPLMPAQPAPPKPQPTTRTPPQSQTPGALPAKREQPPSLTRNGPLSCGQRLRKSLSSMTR
Target sequence (P00748 373-615 limits assumed): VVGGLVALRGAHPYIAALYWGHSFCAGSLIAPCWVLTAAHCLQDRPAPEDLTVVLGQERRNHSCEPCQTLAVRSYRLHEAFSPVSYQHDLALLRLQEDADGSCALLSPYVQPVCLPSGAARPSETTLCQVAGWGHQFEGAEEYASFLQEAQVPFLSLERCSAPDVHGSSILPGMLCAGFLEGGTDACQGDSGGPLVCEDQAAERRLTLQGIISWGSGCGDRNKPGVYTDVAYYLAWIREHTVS
M1 agonist – agonists of M1 muscarinic receptor; CHO-M1 cells, Fluo-4 calcium fluorescence, agonist mode; hits give high values; 64,000 tested, 3% active; B-score at 10 µM; AID 626;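 active = fluorescence rise, raw or as B-score row- and column-corrected plate score, outside the 99.7% band of its plate's samples, either direction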
M1 antag – antagonists of rat M1 muscarinic receptor. 64,000 tested, 3.4% active. B-score at 10 µM. P08482. CHO-M1 cells, Fluo-4 calcium, ACh EC80 antagonist mode; hits give low values;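 active = calcium fluorescence response, raw or row-and-column corrected B-score, differing from the plate sample mean either way at a set confidence level, mostly lower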
HER2 expr 66K – inhibitors of human Her2 kinase expression; P04626; SKBR-3 HER2 protein level, AlphaScreen, 18-24 h; hits give low values; HER2 level % of control, % at 10 µM; 65,000 tested, 0.69% active; AID 645;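 active = HER2 level under 5% of the carrier-only control; inconclusive = no clear call, values can overlap the other calls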;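 note: 100% = DMSO carrier and 0% = 500 nM PU-H71 HSP90 inhibitor; lower value means stronger loss of Her2 protein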
FXIa mix inh – inhibitors of human coagulation factor XIa, pooled mixtures; 62,000 tested, 0.19% active; purified FXIa, fluorogenic substrate; inhibition, % at 5 µM; AID 680; P03951;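 note: each value is inhibition by a whole ten-compound pool holding the compound; 0% = enzyme with no mixture and 100% = wells lacking enzyme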
M1 ag confirm – confirmation of rat M1 muscarinic receptor agonists. 1,700 tested, 19% active. CHO-M1 cells, Fluo-4 calcium fluorescence, agonist mode; actives lie on both sides. shares compounds with M1 agonist. fluorescence change (max-min) at 10 µM;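 active = fluorescence change differs from the solvent-only DMSO control mean at a set confidence level in both duplicate runs; inconclusive = differs from solvent-only control mean in just one of two runs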;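 note: an EC20 dose of acetylcholine follows compound addition during the same imaging run; raw fluorescence intensity difference in instrument units with no normalization to controls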
M4 agonist ctr – activates rat M4 receptor in counter-screen for M1 agonists. 1,700 tested, 9% active. CHO M4/Gqi5 cells, Fluo-4 calcium fluorescence, agonist mode; actives lie on both sides. shares compounds with M1 agonist. fluorescence change (max-min) at 10 µM;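 active = fluorescence change differing from the plate's solvent-only control wells at 99.7% confidence in both duplicates, whether higher or lower; inconclusive = differs from solvent controls in only one of two duplicates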
* marks the source's active call; other numbers are inactive results; ? = inconclusive; · = no result shown. In the library only some 6.9% were active in any assay of this set; here they are far more common. Cut-off read from the data, not from the text of the source, unless noted: active = inhibition above about 20% (passing the limit was not always enough); inactive = the rest.

SMILES	JNK3 blocker	FXIIa mix inh	M1 agonist	M1 antag	HER2 expr 66K	FXIa mix inh	M1 ag confirm	M4 agonist ctr
Cc1occc1C(=O)Nc1sc2c(c1C(N)=O)CCCCC2	2	11	-0.084	0.14	93	-8	·	·
O=C(NCC1COc2ccccc2O1)C1CCC(CNc2c(N3CCCCC3)c(=O)c2=O)CC1 (stereo not given)	2	-6	0.84	0.071	78	8	·	·
CCCN(CCC)C(=O)c1ccc2c(c1)N(Cc1ccccc1)C(=O)CS2=O (stereo not given)	4	5	0.034	-0.25	100	7	·	·
CCN(CC)c1ccc2cc(NC(=O)CCC(=O)O)c(=O)oc2c1	-14	0	289*	-1.6*	91	4	1953*	1754*
COc1ccc(C2OC(=O)c3ccccc3S2)cc1 (stereo not given)	3	1	0.26	-0.51	94	-2	·	·
CCOC(=O)C1CCCN(C(=O)CCCn2nc(C)n3c(cc4sccc43)c2=O)C1 (stereo not given)	14	0	42*	-0.67	81	-4	335*	?
CCOc1ccc(S(=O)(=O)NC(C)(C)C)cc1-c1nc2c(C(C)(C)C)nn(C)c2c(=O)[nH]1	-10	·	-0.064	0.66	14	·	·	·
O=C(c1cc2nc(-c3ccco3)cc(C(F)(F)F)n2n1)N1CCN(c2ccccn2)CC1	5	1	2.5*	-0.93	54	0	?	-49
COc1cc(C(=O)Nc2ccc(S(=O)(=O)Nc3cc(C)on3)cc2)cc(OC)c1OC	-5	2	-0.0099	0.2	174	-6	·	·
CCOC(=O)C1CCN(C(c2cc3c(C)ccc(C)c3[nH]c2=O)c2nnnn2C2CCCCC2)CC1 (stereo not given)	-5	6	2.6*	0.096	105	8	-33*	-57
CCn1c(COc2cccc(OC)c2)nnc1SCC(=O)Nc1cccc(OC)c1	-2	7	3*	-0.91	98	2	-22	-33
O=c1c(C=NCCCn2ccnc2)c(-c2ccccc2)[nH]n1-c1nc2ccccc2s1	15	·	5.2*	-1.1	70	·	-4.6	-18
COc1ccc(Cl)cc1S(=O)(=O)N1CCN(Cc2ccc3c(c2)OCO3)CC1	4	1	-0.068	-0.2	106	-1	·	·
COc1ccccc1NC(=O)CCC(=O)Nc1nnc(C(F)(F)F)s1	0	4	1.2	1.1	83	2	·	·
Cn1c(SCC(=O)N2CCCc3ccccc32)nnc1-c1cccs1	8	3	-0.43	0.049	91	8	·	·
Cc1ccc2[nH]c3c(c2c1)CN(C(=O)CN1CCN(c2cccc(C)c2C)CC1)CC3	2	5	-3*	-0.31	34	1	37	-5.4
COc1ccc(C)cc1-n1nnnc1SCc1cc(=O)n2cc(C)ccc2n1	-2	2	5.2*	-1.9	92	3	-18	-35
c1ccc2c(c1)nc(N1CCOCC1)c1nnnn12	2	13	6.4*	0.33	95	-1	33	20
CCC(CC)C(=O)NCCc1ccc(OC)c(OC)c1	·	3	-0.21	0.52	148	1	·	·
CCC1CCCCN1C(=O)Cn1c(C(=O)OC)cc2ccsc21 (stereo not given)	7	2	-0.13	0.096	86	1	·	·
CN1CCN(c2ccccc2NS(=O)(=O)c2ccc3c(c2)CCN3C(=O)C2CCC2)CC1	1	-3	-1.5	-0.97	80	4	·	·
CC(=O)c1c(C)[nH]c(C(=O)OCCCCN2C(=O)c3ccccc3C2=O)c1C	9	7	6.4*	-2.4*	86	-6	0.55	-88*
COc1ccc(OC)c(C2C3CN(C(C)C)CC=C3C(C#N)=C(N)C2(C#N)C#N)c1 (stereo not given)	6	2	40*	-0.14	73	-1	217*	212*
O=C(c1ccco1)N1CCN(C(c2cccs2)c2nnnn2C2CCCCC2)CC1 (stereo not given)	3	9	0.085	-0.4	117	1	·	·
COc1cccc(OC)c1OCCCCN1CCCC1	6	4	0.55	-0.6	107	11	·	·
SMILES	JNK3 blocker	FXIIa mix inh	M1 agonist	M1 antag	HER2 expr 66K	FXIa mix inh	M1 ag confirm	M4 agonist ctr
Cc1ccc(S(=O)(=O)N2CCN(C(=O)CN3CCOCC3)C2c2ccccc2)cc1 (stereo not given)	-4	-16	6.2*	0.68	115	-12	-12	-29
Cc1ccc(C(c2nnnn2C(C)(C)C)N2CCN(C3CCCC3)CC2)cc1 (stereo not given)	6	5	0.64	0.41	106	0	·	·
COc1ccc(OC)c(S(=O)(=O)N2CCC(C(=O)Nc3ccc(C)c(C)c3)CC2)c1	-2	-3	15*	-0.97	99	2	-8	?
Cc1cc(C)n2nc(C(=O)Nc3ccc4c(c3)OCO4)nc2n1	-2	5	4.5*	0.26	74	8	?	-52
CCN(CC)CCNc1nc2ccccc2n1C	-4	-14	-0.48	-0.019	92	4	·	·
Cc1ccc(-c2nn(CC(=O)NCc3ccco3)c(=O)c3ccccc23)cc1	-4	1	0.089	0.33	114	-6	·	·
NS(=O)(=O)c1cc2c(cc1Cl)NC(C1C[C@H]3C=C[C@@H]1C3)NS2(=O)=O (stereo not given in full)	-5	-6	0.093	-0.056	100	1	·	·
O=C1C2C3CCCC3=C3CCCC3C2C(=O)N1c1ccc(Cl)cc1 (stereo not given)	-3	3	4.2*	-0.9	184	30	?	-38
COc1ccc(C(=O)N2CCN(c3ccc(C)c(C)c3)CC2)cc1OC	7	4	-2.5*	0.03	101	-25	?	-83*
O=C(c1cc2nc(-c3ccccc3)cc(-c3ccccc3)n2n1)N1CCN(C(=O)c2ccco2)CC1	3	1	3.5*	-0.82	·	-12	-20	-21
COc1cc(C(=O)Nc2nccs2)c(Br)c(OC)c1OC	1	-14	2.9*	-0.65	75	5	-11	-41
COc1cccc(-c2nn3c(-c4cccc(C)c4)nnc3s2)c1	1	-14	24*	-0.15	78	-4	?	-33
Cc1onc(-c2c(F)cccc2Cl)c1C(=O)N1CCN(S(C)(=O)=O)CC1	3	1	1.4	-0.036	110	4	·	·
CCc1ccc(Cn2nnc(C(=O)NCc3ccccc3OC)c2N)cc1	0	5	2.2*	0.14	111	-1	-29	-23
CCOC(=O)C(C)Sc1nnc(CNC(=O)c2ccc(OC)cc2)n1C1CCCCC1 (stereo not given)	2	1	3.3*	-0.97	101	4	?	?
CCN(CC)c1ccc2cc(C(=O)Nc3ccccn3)c(=O)oc2c1	-15	·	353*	-4.6*	82	·	964*	1294*
O=C(OCCCCN1C(=O)c2ccccc2C1=O)c1n[nH]c2ccccc12	8	2	-0.56	-0.96	94	-9	·	·
CC1CCN(c2nc3ccccc3nc2C(C#N)C(=O)NC2CCCCC2)CC1 (stereo not given)	-1	-17	8.8*	-0.28	106	9	105*	42
O=C(c1ccc(F)cc1)N1CCC(N2CCCCCC2)CC1	-7	·	0.71	-0.65	100	·	·	·
